The list is not random: actives were taken first. Their share in the collection is about 4.5%.
hgDAF-12 ag: H. glycines DAF-12 receptor agonists, primary screen, cell-based, luminescence, HEK293, GAL4 fusion, UAS-luciferase; HEK293 GAL4-hgDAF12 UAS-luciferase reporter, agonist luminescence; normalized to butyrate control; activation, % at 6.8 µM; Nuclear hormone receptor DAF-12 (Heterodera glycines), GAL4 fusion; 370,000 tested, 1.8% active;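 active = activation above a cutoff set at the mean of all screened compounds plus 3 SD, cut at about 10% in these data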;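 also: 0% = DMSO wells and 100% = sodium butyrate wells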
DAX1 inh-1: DAX1 (NR0B1) inhibitors, primary screen, cell-based, HEK293, Gal4-DAX1, luciferase luminescence | Nuclear receptor subfamily 0 group B member 1 (Homo sapiens), P51843 | HEK293 Gal4-DAX1 luciferase reporter | inhibition, % at 6.75 µM | 340,000 tested, 0.99% active;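 active = inhibition above the mean over all tested compounds plus 3 SD, cut at about 4.2% in these data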;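 also: 0% = DAX1-transfected cells with DMSO and 100% = empty-vector control cells with DMSO; inhibition shows as a rise in luminescence from relieved DAX1 repression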
Target sequence (P51843 207-470 limits assumed): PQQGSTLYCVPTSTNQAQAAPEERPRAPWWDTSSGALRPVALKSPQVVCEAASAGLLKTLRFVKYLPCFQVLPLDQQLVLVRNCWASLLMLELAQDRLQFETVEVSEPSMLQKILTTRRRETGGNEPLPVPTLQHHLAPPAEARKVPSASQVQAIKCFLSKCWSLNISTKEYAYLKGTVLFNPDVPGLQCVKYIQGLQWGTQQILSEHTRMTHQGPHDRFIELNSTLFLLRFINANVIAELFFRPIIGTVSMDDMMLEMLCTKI
hcDAF-12 act: H. contortus DAF-12 nuclear receptor activators, primary screen, cell-based, luminescence, HEK293, lit1-tk-luc reporter; HEK293 hcDAF-12 lit1-tk-luc reporter; 0% DMSO, 100% Δ7-dafachronic acid; 370,000 tested, 1.4% active; activation, % at 6.8 µM; AID 652067, 2013;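 active = activation above the mean of all tested compounds plus 3 SD, cut at about 5.5% in these data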;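 also: 100% = response to 3 µM Δ7-dafachronic acid high control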
DAX1 inh-2: DAX1 (NR0B1) inhibitors on StAR promoter, primary screen, cell-based, luminescence, SF-1 (NR5A1), full-length DAX-1. HEK293T StAR-luciferase reporter, SF-1/DAX-1 repression relief. inhibition, % at 6.8 µM. 370,000 tested, 1.1% active. AID 652010, 2013;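 active = inhibition above the mean over all tested compounds plus 3 SD, cut at about 3.6% in these data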;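 also: 0% = DAX-1 cells with DMSO and 100% = cells lacking DAX-1 with DMSO; higher inhibition means more luminescence from relief of DAX-1 repression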
FXN GAA850 act: FXN promoter activators, primary screen, cell-based, luciferase luminescence, HEK293 lucGAA850. HEK293 lucGAA850 FXN promoter luciferase reporter, 24 h; percent of 10 µM SAHA response. activation, % at 6 µM. 360,000 tested, 0.56% active;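 active = activation above the average of all compounds screened plus 3 SD, cutoff fixed separately per campaign, cut at about 7.5% in these data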;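 also: 0% = DMSO wells and 100% = 10 µM SAHA wells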
ssDAF12 agonist: S. stercoralis DAF-12 nuclear receptor activators, primary screen, cell-based, luminescence, HEK293, GRIP1 co-expression, lit1-tk-luc. HEK293 ssDAF-12/GRIP1 lit1-tk-luc reporter; % of 3 µM dafachronic acid response. activation, % at 6.8 µM. 370,000 tested, 1% active;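 active = activation above the mean over all tested compounds plus 3 SD, cut at about 0.9% in these data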;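 also: 0% = DMSO-only wells and 100% = 3 µM delta7-dafachronic acid wells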
An asterisk follows results filed as active; . = no result given.

SMILES	hgDAF-12 ag	DAX1 inh-1	hcDAF-12 act	DAX1 inh-2	FXN GAA850 act	ssDAF12 agonist
COC(=O)C1=C(C)N(C)C(=NCc2ccc(OC)cc2)NC1c1ccc(Cl)cc1 (stereo unspecified)	1	.	2	-1	.	-1
Clc1cccc(N=NN2CCOCC2)c1Cl	4	0	1	0	0	1.7*
Cn1c(C(=O)N2CCN(Cc3ccc4c(c3)OCO4)CC2)cc2sccc21	-3	1	-3	-1	-2	-2
COc1cccc(-c2nnc(SCC(=O)Nc3cccc4ccccc34)n2Cc2ccco2)c1	-2	.	-3	-2	.	-2
COc1ccccc1-c1nc(COc2ccc(Cl)cc2Cl)no1	5	4.6*	2	1	5	0
O=C(C1CCCN1S(=O)(=O)c1ccc(F)cc1)N1CCc2ccccc2C1 (stereo unspecified)	-4	.	-2	-1	.	-1
Fc1ccc(/C=C\c2nccc3c2[nH]c2ccccc23)cc1	9	-1	5.6*	1	6	0
Cc1ccc(C)c(C2=CSC3=NCCN23)c1	1	0	6.2*	-1	-3	0
O=C1NC[C@H](CCCCN2C[C@H](Cc3ccccc3)N(Cc3ccccc3)C(=O)C2=O)N(CCc2ccccc2)C1=O	0	.	-1	3.8*	.	-1
CC1CC2CCCC(O)=C2C(=O)O1 (stereo unspecified)	-1	4.3*	1	-1	0	0
CCCCN(C)C(=O)c1ccc2c(c1)N(CC)C(=O)c1ccccc1S2=O (stereo unspecified)	-1	4.7*	-1	0	1	-1
COc1ccc2[nH]cc(/C=C/C(=O)c3ccccc3)c2c1	11*	4	5	1	3	0
CCOC(=O)N1CCN(CC(O)COc2ccc(-c3ccccc3)cc2)CC1 (stereo unspecified)	-2	1	-2	-1	1	-2
COc1cc(C(=O)N/N=C/c2ccc(OC(=O)c3ccccc3)c(OC)c2)ccc1O	4	0	0	-1	1	-1
Clc1ccc(-c2nnc(N3CCCC3)nn2)cc1	10	8.8*	4	2	3	0
COc1ccc(NC(=O)NC2CCCCCCC2)cc1OC	1	0	1	4.4*	6	-1
CC1(C)CC(NC(=O)c2ccc(Cl)c(Cl)c2)CC(C)(C)N1	1	4.6*	1	1	1	-1
CSc1ncccc1C(=O)OCC(=O)c1cc(C)n(CC2CCCO2)c1C (stereo unspecified)	7	2	3	1	-2	0
O=C(Nc1ccccc1C(F)(F)F)c1cc2ccccc2o1	13*	5.2*	4	3	4	0
COCCN1Cc2cc(C(=O)OC)c3c(c2C1=O)c1ccccc1n3S(=O)(=O)c1ccc(C)cc1	0	.	4	0	.	0
c1ccc(-c2nn(Cc3ncco3)c3ccccc23)cc1	-4	.	2	.	.	-1
COC(=O)c1ccc(NC(=O)Nc2ccccc2F)cc1	12*	0	5	3	5	0
Cc1ccc(S(=O)(=O)N[C@H](C(=O)N2CCC(C(=O)N[C@@H](CC(=O)O)C(=O)O)CC2)C(C)C)cc1	0	8.8*	0	1	2	-1
Cc1ccc(C=C2C(=O)c3ccccc3C2=O)o1	5	1	6.3*	0	5	-1
Cc1cccc([C@@H]2[C@@H]3C(=O)N(Cc4ccccc4)C(=O)[C@@H]3[C@]3(Cc4ccccc4)C(=O)N(c4cccc(Cl)c4)C(=O)N23)c1	3	0	-2	0	-11	-1
SMILES	hgDAF-12 ag	DAX1 inh-1	hcDAF-12 act	DAX1 inh-2	FXN GAA850 act	ssDAF12 agonist
C[C@H]1[C@@H](OC(=O)NC2CCC2)CC[C@@]23CCCN2C(=O)CCC[C@@H]13	2	.	-3	.	.	-1
Cc1ccsc1C(=O)OCC(=O)Nc1nnc(-c2ccccc2)o1	3	-2	0	4	0	-1
O=S(=O)(NCCc1csc(-c2cccnc2)n1)c1cccs1	-2	0	-1	0	1	-1
O=C(CN1CCOCC1)Nc1ccc([N+](=O)[O-])cc1Br	0	2	1	-1	-1	1.3*
Cc1ccc(/C(N)=N/OC(=O)c2ccc(Cl)cc2Cl)cc1	-3	4.7*	2	0	-5	-1
CCOc1ccc(OCC)c(NC(=O)c2ccc(CNc3c(N4CCCC4)c(=O)c3=O)cc2)c1	-2	6.3*	-2	0	-1	-1
O=C1CSc2ccccc2N1Cc1ccc(F)cc1	2	1	3	0	5	1.4*
Cc1oc2cc3oc(=O)c(CCC(=O)N(C)CC(=O)O)c(C)c3cc2c1C	0	0	0	0	0	-1
O=C(NCCSc1ccc(Br)cc1)c1ccccc1	1	0	-1	0	3	-2
C=CCOc1cccc(/C=N/NC(=O)CN(c2cc(Cl)ccc2OC)S(=O)(=O)c2ccc(C)c([N+](=O)[O-])c2)c1	0	1	1	0	0	1.0*
S=c1[nH]ccn1-c1c(Cl)cccc1Cl	10	0	6.5*	0	0	0
O=[N+]([O-])c1ccc2c(c1N1CCCCC1)=NC1(CCCCC1)[N+]=2[O-]	-1	-2	-1	0	1	-1
Cc1ccccc1S(=O)(=O)N1CCC(c2nc3ccccc3o2)CC1	-1	.	-3	0	.	-1
COCC(=O)N1CCC(Oc2ccc(C(=O)NC3Cc4ccccc4C3)cc2)CC1	-4	-1	-2	-4	-2	-1
Cc1cccc(NC(=O)COC(=O)C2C3CC4OC(=O)C2C4C3)c1C (stereo unspecified)	1	2	0	0	1	0
N/C(Cc1ccc(Cl)cc1Cl)=N\OC(=O)c1ccccc1F	4	0	6.0*	0	4	-1
Nc1ccc2ccccc2c1N=Nc1ccccc1	4	1	4	1	2	1.3*
O=C(CO/N=C/c1ccccc1OC(F)F)N1CCc2ccccc21	3	2	6.5*	0	2	-1

Compound activity (PubChem BioAssay)
